We go through 99 compounds from PubChem BioAssay AID1626 (SRMLSC, 2009).

Molecules are shown by their SMILES. About 2,000 (0.91%) of roughly 220,000 compounds were called active. About 2% were inconclusive and are not listed. Cut-off read from the data, not from the text of the source: inconclusive = inhibition above about 80% without an active follow-up result; inactive = below that; test concentration not stated here. The list is a sample of the results. Potency and affinity values are given separately.

The inhibition is the relative decrease from the control value, in per cent.

This assay in a line: M. tuberculosis H37Rv growth inhibitors, H37Rv strain (AID 1626).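 Note: bacteria incubated seven days before Alamar blue readout; 0% = bacteria only wells and 100% = bacteria with antibiotic wells.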 The settings on record: hits give high values, concentration not given here.
Turning to `Cc1ccc2c(c1)NC(=O)C(CC(=O)NCCCN1CCc3ccccc3C1)O2` (centres undefined), the inhibition is -7.1% (inactive).
For `COCCOC(=O)c1c(C)oc2ccc(OC(=O)c3c(OC)cccc3OC)cc12`, the inhibition is 9.56% (inactive).
In the case of `CC(=O)Oc1ccc2c(C)cc(=O)oc2c1`, the inhibition is 74.8% (inactive).
Regarding `COCCOC(=O)c1c(C)oc2ccc(OC(=O)N(C)C)cc12`, the inhibition was -0.97% (inactive).
Consider `COCCOC(=O)c1c(C)oc2ccc(OS(C)(=O)=O)cc12`, for which the inhibition was 10.4% (inactive).
Turning to `COCCOC(=O)c1c(C)oc2ccc(OCc3ccccc3)cc12`, the inhibition is 0.54% (inactive).
As for `Cc1cc(=O)oc2cc(OC(=O)c3ccccc3)ccc12`, the inhibition is 70% (inactive).
As for `COc1ccccc1N(CC(=O)NCc1ccccc1)C(=O)CCC(=O)Nc1cc(C)ccn1`, the inhibition was -0.58% (inactive).
Consider `Clc1cccc(-c2nnc(-c3ccccc3)o2)c1`, for which the inhibition was 10.9% (inactive).
As to `N#CCC(=O)Nc1ccc(C(=O)NCc2ccccn2)cc1`, the inhibition was -2.46% (inactive).
Take `CCC(=O)c1cc(F)c(N2CCN(S(=O)(=O)c3ccc(C)cc3)CC2)cc1C`: the inhibition was 4.53% (inactive).
Regarding `O=C(CN1C(=O)CCSc2ccccc21)N1CCC2(CC1)OCCO2`, the inhibition is -1.04% (inactive).
As for `CCc1nnc(NC(=O)CSc2nnc(COc3ccccc3)n2Cc2ccccc2)s1`, the inhibition was -6.06% (inactive).
With `O=C(NCc1ccccc1)c1c[nH]c2cc3c(cc2c1=O)OCCO3`, the inhibition is -8.63% (inactive).
For the compound `CC(c1ccccc1C(O)(c1ccccc1)c1ccccc1)N(C)C` (centres undefined), the inhibition is 12.7% (inactive).
Regarding `CC(c1ccccc1C(O)c1ccccc1)N(C)C` (centres undefined), the inhibition is -3.64% (inactive).
Consider `COc1ccc(CNC(=O)CCn2c(=O)[nH]c3ccccc3c2=O)cc1`, for which the inhibition was -0.21% (inactive).
For `CCn1c(C2CCN(S(=O)(=O)c3ccc(OC)cc3)CC2)n[nH]c1=S`, the inhibition is 2.92% (inactive).
With `Cc1ccc(C2C(C#N)=C(N)Oc3n[nH]c(C)c32)cc1` (centres undefined), the inhibition was -5.8% (inactive).
Regarding `Cc1[nH]nc2c1C(c1ccco1)C(C#N)=C(N)O2` (centres undefined), the inhibition is 5.49% (inactive).
On to `Cc1[nH]nc2c1C(c1ccc(Cl)cc1)C(C#N)=C(N)O2` (centres undefined), for which the inhibition was -11.2% (inactive).
Consider `Cc1[nH]nc2c1C(c1ccc(-c3ccccc3C#N)o1)C(C#N)=C(N)O2` (centres undefined), for which the inhibition was -1.71% (inactive).
The value for `O=C1CCC(c2ccccc2)=NN1` was -7.26% (inactive).
For the compound `CC(C)=C1C2CCC1C1C(=O)N(c3ccc(C)c(C)c3)C(=O)C21` (centres undefined), the inhibition is 2.47% (inactive).
For the compound `Cn1cc(Br)c(C(=O)NC(=S)Nc2ccc(S(N)(=O)=O)cc2)n1`, the inhibition is -5.09% (inactive).
With `Cc1cc(C(=O)Nc2cccnc2Cl)on1`, the inhibition is -0.41% (inactive).
Consider `Cc1occc1-c1nnc(SCC(=O)Nc2nccs2)n1CCc1ccccc1`, for which the inhibition was 1.51% (inactive).
Regarding `CC(=O)Nc1nc(-c2cccs2)cs1`, the inhibition was -6.43% (inactive).
Consider `Cc1csc(NC(=O)c2ccc(C)c([N+](=O)[O-])c2)n1`, for which the inhibition is 3.94% (inactive).
As to `COCC(=O)Nc1nc(-c2ccc([N+](=O)[O-])cc2)cs1`, the inhibition is 0.01% (inactive).
With `CC(=O)Nc1nc(-c2ccc([N+](=O)[O-])cc2)cs1`, the inhibition is -3.92% (inactive).
As to `COc1ccc(CC(=O)Nc2nc(-c3cccc([N+](=O)[O-])c3)cs2)cc1`, the inhibition is 1.75% (inactive).
Under `Cc1csc(NC(=O)c2ccc(C(=O)Nc3nc(C)cs3)cc2)n1` stands -5.15% (inactive).
The value for `Cc1cc(NS(=O)(=O)c2ccc(NC(=O)NC(C)(C(F)(F)F)C(F)(F)F)cc2)no1` was 3.8% (inactive); that for `CCN1CCN(C(=O)CCNC(=O)Cn2ccc3ccccc3c2=O)CC1` was -4.7% (inactive).
With `O=C(O)c1ccc(Cn2cnc3scc(-c4ccccc4)c3c2=O)cc1`, the inhibition is 1.45% (inactive).
As for `CCc1cccc2c(C(=O)CSc3nnc(-c4ccoc4C)n3C)c[nH]c12`, the inhibition is -9.96% (inactive).
For the compound `Cc1ccc2nc3c(cc2c1)CC1(C(=O)N(C)C(=O)N(C)C1=O)C1COCCN31` (centres undefined), the inhibition is 15.8% (inactive).
The value for `Cc1ccc(-n2c(=S)[nH]c3[nH]ncc3c2=O)cc1` was 1.01% (inactive).
For the compound `O=C1Nc2cc(C(=O)N3CCc4ccccc4C3)ccc2S/C1=C\c1ccccc1`, the inhibition is 27.6% (inactive).
For `COc1ccc(/C=C2\Sc3ccc(C(=O)N4CCc5ccccc5C4)cc3N(C)C2=O)cc1`, the inhibition is 23.7% (inactive).
Take `CCCCSc1nc2ccc(Nc3nc(N4CCOCC4)nc(N4CCOCC4)n3)cc2s1`: the inhibition was 7.41% (inactive).
In the case of `COCc1cc(=O)n2[nH]c(SCc3ccccc3)nc2n1`, the inhibition was -0.4% (inactive).
`CC(C)COc1ncnc2c1sc1nc3c(cc12)COC(C)(C)C3`: the inhibition was -12.6% (inactive).
With `Cc1cc(NCCCN2CCOCC2)n2nc(C)c(-c3ccccc3)c2n1`, the inhibition was 1.95% (inactive).
As for `Cc1nn2c(N3CCCC3)cc(C(C)C)nc2c1-c1ccccc1`, the inhibition is -3.85% (inactive).
Take `Cc1nn2c(NCc3ccccn3)cc(C(C)C)nc2c1-c1ccccc1`: the inhibition was 99.8% (inactive).
As to `Cc1nn2c(NCc3ccccn3)cc(C(C)(C)C)nc2c1-c1ccccc1`, the inhibition was 68.6% (inactive).
Take `CC(=O)Nc1ccc(Nc2cc(C)nc3c(-c4ccc(Cl)cc4)c(C)nn23)cc1`: the inhibition was 21.5% (inactive).
For the compound `Cc1cc(Nc2ccccc2)n2nc(C)c(-c3ccccc3)c2n1`, the inhibition was 3.74% (inactive).
The value for `CCCc1cc(N2CCCC2)n2nc(C)c(-c3ccccc3)c2n1` was -0.95% (inactive); that for `Cc1cc(NCCN2CCOCC2)n2nc(C)c(-c3ccccc3)c2n1` was 2.31% (inactive).
In the case of `NC(=S)Nc1cccc(F)c1`, the inhibition was -6.55% (inactive).
With `Cc1ccc(CNC(=O)Nc2cccc(C)c2)cc1`, the inhibition was -0.4% (inactive).
As for `CCC(Sc1ccccn1)C(=O)Nc1nnc(C)s1` (centres undefined), the inhibition is 22% (inactive).
In the case of `O=C(Nc1ccc2c(c1)OCO2)c1nn(-c2ccccc2)c(=O)c2ccccc12`, the inhibition is -10.6% (inactive).
Under `Cc1ccc(Nc2nc(-c3c(C)nc4ncccn34)cs2)cc1` stands 6.26% (inactive).
On to `Cc1nc2ncccn2c1-c1csc(Nc2ccc(O)cc2)n1`, for which the inhibition is 1.06% (inactive).
Take `O=C(Nc1cccc(Cl)c1)OCc1cn(-c2ccccc2)nn1`: the inhibition was -9.19% (inactive).
Regarding `Cc1ccc(CN2CCN(/N=C/c3cc(Br)ccc3O)CC2)cc1`, the inhibition is 2.82% (inactive).
On to `COc1ccc(CCNC(=O)CN(CCc2ccccc2)S(C)(=O)=O)cc1OC`, for which the inhibition is 5.24% (inactive).
Consider `CCCN(CCC)C(=O)CSc1nc2c(sc(=S)n2-c2ccc(OCC)cc2)c(=O)[nH]1`, for which the inhibition is 6.22% (inactive).
Under `O=C(Nc1ccccc1C(=O)NCc1ccccc1)c1ccccc1` stands -4.15% (inactive); under `O=C(O)CCC(=O)Nc1ccccc1C(=O)NCc1ccccc1`, -4.2% (inactive).
With `O=C(NCc1cccc(CNC(=O)c2ccco2)c1)c1ccco1`, the inhibition was -1.79% (inactive).
For `N/C(Cc1ccccc1Sc1ccccc1)=N\O`, the inhibition is -3.65% (inactive).
The value for `COc1ccc(-c2csc(-c3cccs3)n2)c(OC)c1` was 6.31% (inactive); that for `COc1ccc(-c2noc(-c3cccs3)n2)cc1OC` was 10.1% (inactive); that for `O=C(CN1C(=O)NC2NC(=O)NC21)NN=C1CCCC1` (centres undefined) was -3.27% (inactive).
In the case of `Cc1ccccc1N(CC(=O)NCCSCc1ccco1)S(C)(=O)=O`, the inhibition was -3.95% (inactive).
For the compound `O=C(COC(=O)c1ccc(O)cc1)Nc1ccc(N2CCCCC2)cc1`, the inhibition is 3.59% (inactive).
The value for `CC12CCC(C(=O)Nc3ccc4c(c3)OCCO4)(OC1=O)C2(C)C` (centres undefined) was -12.4% (inactive); that for `N#Cc1c(N)c(C(=O)c2ccc(Cl)cc2)n2c1CCC2` was -2.62% (inactive).
Turning to `CC(C)(C)C(=O)Nc1nnc(-c2ccncc2)o1`, the inhibition is -0.06% (inactive).
`O=C(Nc1cccnc1)c1ccc(Br)s1`: the inhibition was -8.07% (inactive).
In the case of `CCCCNC(=O)Nc1nnc(-c2ccccc2)o1`, the inhibition was 64.8% (inactive).
Regarding `O=C(Nc1nnc(-c2ccncc2)o1)c1ccccc1`, the inhibition was 68% (inactive).
As to `O=C(Nc1nnc(-c2ccccc2)o1)c1cccc(N2C(=O)CCC2=O)c1`, the inhibition was 7.39% (inactive).
Under `CCCCOC(=O)c1nnc(-c2ccc(Cl)cc2)o1` stands -12.6% (inactive); under `CC(C)C(=O)Nc1nnc(-c2ccccc2)o1`, 10.9% (inactive).
The value for `CC(NC(=O)c1ccc(Br)s1)c1ccncc1` (centres undefined) was 0.09% (inactive).
Under `COCCNC(=O)CCC(=O)NNc1nc2ccccc2c2nc(C)nn12` stands -0.78% (inactive); under `CN(C)S(=O)(=O)c1cccc(C(=O)Nc2ccccc2[N+](=O)[O-])c1`, -64.1% (inactive); under `CC(=O)c1cccc(NC(=O)c2ccc(N(Cc3ccc(C)cc3)S(C)(=O)=O)cc2)c1`, 1.69% (inactive).
`Cc1ccc(/C=N/n2c(C)cc(C)c(C#N)c2=O)cc1`: the inhibition is -12.6% (inactive).
`O=C(NC1(C(F)(F)F)NC(=O)N(c2ccccc2F)C1=O)c1ccncc1` (centres undefined): the inhibition was -15.1% (inactive).
Regarding `Cc1nnc(N)s1`, the inhibition was -5.97% (inactive).
As to `CN(C)c1ccc(C(=O)NNC(=O)c2ccc(Cl)cc2)cc1`, the inhibition was -8.45% (inactive).
Regarding `O=C(Nc1nnc(-c2ccc(Cl)cc2)o1)c1ccc(N2C(=O)CCC2=O)cc1`, the inhibition was 8.01% (inactive).
As to `O=C(CNc1cccc(C(F)(F)F)c1)N/N=C/c1cn(-c2ccccc2)nc1-c1ccccc1`, the inhibition is 8.35% (inactive).
Consider `CC(C)(C)C1CCc2c(sc3nc(SCC(=O)O)nc(N)c23)C1` (centres undefined), for which the inhibition is -0.64% (inactive).
For the compound `CNC(=O)CSc1nc(N)c2c3c(sc2n1)CCC3`, the inhibition was 9.76% (inactive).
For the compound `NC(=O)CSc1nc(N)c2c3c(sc2n1)CCCCC3`, the inhibition is -1.55% (inactive).
Take `CC1CCc2c(sc3nc(SCC(=O)NCc4ccco4)nc(N)c23)C1` (centres undefined): the inhibition was 7.95% (inactive).
Under `CCOC(=O)CSc1nc(N)c2c3c(sc2n1)CCCC3` stands 70.6% (inactive); under `Cc1ccccc1NC(=O)CSc1nc(N)c2c3c(sc2n1)CSC(C)(C)C3`, 53.7% (inactive).
With `CCOc1ccccc1C1C(C#N)=C(N)Oc2cc(N)ccc21` (centres undefined), the inhibition is 8.36% (inactive).
As to `C=CCN1C(=O)C(C(C)CC)NC1=S` (centres undefined), the inhibition was -2.92% (inactive).
For `Cc1ccc(N=C2NC(=O)C(CC(=O)NCc3ccccc3)S2)cc1C` (centres undefined), the inhibition was -1.52% (inactive).
